From PubChem BioAssay
The sample as a whole holds a higher share of hits than the screen did.
TNAP act mid DEA = activates human TNAP at intermediate phosphate acceptor concentration; P05186; purified TNAP, CDP-star luminescence, 100 mM DEA, 30 min; active compounds read high; scale: 0 levamisole-inhibited, 1 vehicle-only enzyme; activation factor at 20 µM; 64,000 tested, under 10 active; AID 813;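 active means activation factor of at least 2 at 20 µM, relative to controls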
Target sequence (P05186 whole entry, looked up): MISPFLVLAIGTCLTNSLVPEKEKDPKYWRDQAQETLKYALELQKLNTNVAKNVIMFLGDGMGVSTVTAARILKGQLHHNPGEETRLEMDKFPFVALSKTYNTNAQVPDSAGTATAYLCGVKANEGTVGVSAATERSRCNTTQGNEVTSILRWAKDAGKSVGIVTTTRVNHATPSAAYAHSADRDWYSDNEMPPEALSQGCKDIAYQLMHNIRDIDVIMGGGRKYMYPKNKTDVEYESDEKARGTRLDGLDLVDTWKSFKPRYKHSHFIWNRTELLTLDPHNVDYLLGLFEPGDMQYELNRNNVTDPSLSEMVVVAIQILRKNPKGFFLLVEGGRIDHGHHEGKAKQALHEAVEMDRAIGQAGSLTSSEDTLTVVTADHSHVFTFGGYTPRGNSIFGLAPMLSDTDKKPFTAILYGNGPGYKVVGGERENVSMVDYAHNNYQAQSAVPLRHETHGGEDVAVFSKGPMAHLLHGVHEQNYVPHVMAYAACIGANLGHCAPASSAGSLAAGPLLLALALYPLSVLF
D1 mod = D1 dopamine receptor (human) allosteric modulation; HEK293 D1, CRE-luciferase, dopamine EC30 potentiation; actives deviate in either direction; AID 641; P21728; B-score at 10 µM; 58,000 tested, 5.9% active;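 active means luminescence count or its row- and column-corrected plate score outside the 99.7% band of the plate's sample wells, on either side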
HePTP inhibitor = human HePTP phosphatase inhibition | recombinant HePTP phosphatase activity, OD absorbance | inhibition, % at 20 µM | P35236 | 110,000 tested, 0.64% active; in the data active means inhibition above about 50%;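 further: plate controls were vehicle for no effect and reference inhibitor for full effect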
DAT uptake mod = human DAT dopamine uptake with cocaine, either direction | LLC-PK1 hDAT cells, [14C]-dopamine uptake with cocaine IC80; actives deviate in either direction | AID 449768 | B-score at 10 µM | 110,000 tested, 1.3% active;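 active means Z score or B-score, a plate-position-corrected score, falls beyond the plate's 99.7% confidence bounds, in either direction; inactive means both scores lie inside the 99.7% bounds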;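 further: scored against the spread of the other compound wells on the same plate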
Candida biofilm = kills Candida albicans biofilms. 85,000 tested, 0.14% active. C. albicans biofilm + clotrimazole, Alamar Blue. inhibition, % at 6 µM;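 active means inhibition above 20%; inactive means inhibition below 20%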;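 further: preformed 24 hr biofilms exposed to compound for 48 hr; 0% = biofilm without compound and 100% = blank killed by clotrimazole plus chlorhexidine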
PLAP act = human PLAP activation | activation fold at 20 µM | purified PLAP enzyme, luminescent substrate read-out; active compounds read high | 96,000 tested, 1.2% active; in the data active means activation fold above about 2
D1 mod confirm = confirmation of human D1 dopamine receptor allosteric modulators | shares compounds with D1 mod | HEK293 D1 CRE-luciferase, dopamine EC30 potentiation; active compounds read high | luminescence at 10 µM | 2,200 tested, 88% active | AID 642;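 active means luminescence in either of two replicates above the same-plate mean plus 3 SD of the low-dose dopamine control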
D1 no dopamine = activates D1 CRE-luciferase signal without dopamine present; shares compounds with D1 mod; HEK293 D1 CRE-luciferase, luminescence, no dopamine; active compounds read high; luminescence at 10 µM; 1,900 tested, 0.8% active; in the data active means luminescence above about 3900
Isoprot counter = alters isoproterenol CRE-luciferase response in HEK293 cells; 2,200 tested, 63% active; HEK293 D1 CRE-luciferase, isoproterenol EC30 counter-screen; active compounds read high; shares compounds with D1 mod; luminescence at 10 µM;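 active means luminescence in either replicate above plate mean of wells with a partly effective reference agonist dose plus 3 SD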;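 further: isoproterenol raises cAMP through native beta-adrenoceptor Gs so signal bypasses D1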
Numbers without * were called inactive; / = no result given.

SMILES	TNAP act mid DEA	D1 mod	HePTP inhibitor	DAT uptake mod	Candida biofilm	PLAP act	D1 mod confirm	D1 no dopamine	Isoprot counter
CC(=O)c1cccc(NC(=O)c2ccccc2N(Cc2ccccc2)S(=O)(=O)c2ccccc2)c1	/	/	-4	/	/	/	/	/	/
CCOc1ccccc1-c1nc(SCC(=O)O)n[nH]1	0.8	3.8*	-11	0.012	5	1.1	5488	1396	2648
CCc1nc(NCCc2ccccn2)c2nnn(Cc3ccccc3F)c2n1	0.9	12*	1	1.4	-2	1.4	20308*	1720	4856*
O=c1cc(-c2ccccc2Cl)oc2ccc([N+](=O)[O-])c(O)c12	/	/	/	0.21	/	/	/	/	/
Cc1nnc(NC(=O)CSc2nnc(Cc3cccn3C)n2-c2cccc(C(F)(F)F)c2)s1	1	3.4*	-5	1.1	24*	1.4	5796	1516	2684
NC(=O)COc1ccc(NC(=O)OCc2ccccc2)cc1	1	5.6*	3	-0.85	6	0.9	10828*	1812	2792
COc1ccc(-c2nnn(CC(=O)OC3CCCCC3)n2)cc1OC	0.9	3.1	-8	0.36	5	1.2	/	/	/
Cc1cc(NC(=O)c2cc(S(=O)(=O)N3CCCCC3)ccc2C)n(-c2ccccn2)n1	1	21*	10	1.1	6	1.4	16476*	1732	5612*
NC(=O)C1CCN(c2nc(C3CC3)nc3c2nnn3Cc2ccccc2)CC1	0.9	15*	-3	-0.35	10	1.1	24680*	1492	5164*
CCN1CCN(C(=O)c2nn(-c3ccc(C)cc3)c(=O)c3c2c2ccccc2n3C)CC1	0.9	4.8*	-12	-0.095	2	1	5812	/	2440
COc1ccc(-c2nnc(COc3ccc4ccccc4c3)o2)cc1OC	1	4.9*	-6	2.9*	-1	1.3	20456*	1420	3496*
CCNc1nc(SCC(=O)OC)nc(N2CCOCC2)n1	1	6.4*	-7	-0.83	11	0.9	18868*	1512	4012*
CCOc1ccc(/C=N\NC(=O)C2CC(=O)N(c3ccc(C)cc3)C2)cc1 (stereo not drawn)	/	/	0	/	/	/	/	/	/
Cc1ccc(-n2nc3c(c2NC(=O)c2ccc(Br)o2)CSC3)c(C)c1	0.9	4.8*	13	-0.49	7	1.3	5856	1520	2364
Cc1c(C(=O)NCCc2ccccc2)oc2ccc(S(=O)(=O)N3CCOCC3)cc12	0.9	/	5	-0.68	5	1	/	/	/
COc1ccc(Nc2nc3ccccc3nc2C)cc1	0.9	3.1*	2	2.1	7	1.5	8152*	/	2612
Nc1nc(NCc2ccccc2)nc(-c2ccccc2)n1	0.9	21*	5	0.61	5	0.9	23340*	/	3652*
Nc1nc(Cl)nc2c1ncn2[C@@H]1O[C@H](CO)[C@@H](O)[C@H]1O	0.9	24*	5	-0.57	10	/	16252*	5660*	11320*
COc1ccc(-c2nnn(CC(=O)NCc3ccccc3)n2)cc1OC	/	/	/	-0.33	7	/	/	/	/
CCCCNc1nc(N(C)c2ccccc2)nc(-n2ccnc2)n1	0.9	4.6*	3	0.73	-5	1	17552*	1484	4732*
O=C(NC1=NCCS1)c1ccncc1	1	1.3	3	-0.49	4	1	/	/	/
CC(=O)c1sc(NC(=O)c2ccoc2C)nc1C	/	/	-2	/	/	/	/	/	/
Cc1csc(NC(=O)c2cnc3ccccn3c2=O)n1	1	-1.6	12	/	-3	/	/	/	/
CC(=O)OC1CC(C)N(C(=O)c2ccccc2)c2ccc(C)cc21 (stereo not drawn)	0.9	11*	-12	0.12	4	0.9	11832*	1612	3960*
CC1(c2ccccc2)CC(C)(C)N2C(=O)C3(C(C#N)=C(N)Oc4cc(O)ccc43)c3cccc1c32 (stereo not drawn)	/	/	/	0.62	5	1.7	/	/	/
SMILES	TNAP act mid DEA	D1 mod	HePTP inhibitor	DAT uptake mod	Candida biofilm	PLAP act	D1 mod confirm	D1 no dopamine	Isoprot counter
Cc1cccc(Nc2nc3c(c(=O)n(C)c(=O)n3C)n2Cc2ccccc2)c1	0.8	22*	7	0.59	-3	1.2	12460*	1376	3228*
COc1cccc(-c2nn(-c3ccccc3)cc2C(=O)NCC(=O)O)c1	0.9	-0.064	0	-0.031	4	1.3	/	/	/
CCC(Sc1nc2ccccc2s1)C(=O)Nc1ccc([N+](=O)[O-])cc1 (stereo not drawn)	/	/	8	/	/	/	/	/	/
CCOC(=O)C1=C(C)NC(=O)NC1c1ccc(OC(=O)c2ccco2)c(OC)c1 (stereo not drawn)	0.9	0.64	3	0.3	1	1	/	/	/
CC(=O)Nc1cccc(Oc2cc(C#N)c(C#N)cc2N2CCCCCC2)c1	0.9	9.1*	7	0.035	3	1.7	11784*	/	4332*
Cc1ccc(C(=O)c2sc3nc4c(cc3c2N)CCC4)c(C)c1	/	/	0	/	/	/	/	/	/
COc1ccc(S(=O)(=O)n2nc(-c3cc(OC)c(OC)c(OC)c3)cc2N)cc1OC	0.9	1.9	0	-0.34	-1	/	/	/	/
Cc1cc(C)c(S(=O)(=O)Nc2c(C)cccc2C)c(C)c1	/	/	-14	/	/	/	/	/	/
Cc1nnc(SCCn2c(N3CCCC(C)C3)nc3c2c(=O)[nH]c(=O)n3C)s1 (stereo not drawn)	0.9	4.1*	3	0.079	4	0.9	9916*	1740	2832
COc1cc(Cl)c(S(=O)(=O)NCc2ccccn2)cc1Cl	/	/	/	-1.6	5	2.3*	/	/	/
O=C(COc1ccc(C=C2C(=O)NC(=O)NC2=O)cc1)NCCc1ccccc1	/	/	4	/	/	/	/	/	/
CCNc1nc(SC(C)C(=O)OC)nc(N2CCOCC2)n1 (stereo not drawn)	1	7*	4	-0.09	1	1.4	16348*	1712	4196*
COc1ccc(CNC(=O)c2cnn3c(C(F)F)cc(C)nc23)cc1OC	0.9	3.9*	6	0.51	5	1.3	8268*	1472	4208*
COc1cc(/C=C2\C(=O)NC(=O)N(c3ccc(C)c(C)c3)C2=O)cc(Cl)c1O	/	/	4	/	/	/	/	/	/
CCOc1ccccc1NC(=O)c1ccc(Cl)cc1Cl	/	/	-3	/	/	/	/	/	/
C/C(Cl)=C/Cn1c(=O)c2c(nc(Br)n2Cc2ccccc2)n(C)c1=O	0.9	4.8*	4	-0.11	9	0.8	11400*	1484	3484*
COc1cccc(N2C(=O)C(=O)/C(=C(\O)c3ccccc3)C2c2ccc(OC)cc2OC)c1 (stereo not drawn)	/	/	6	/	/	/	/	/	/
Cn1cc(C(=O)N/N=C/c2ccc(Br)cc2)ccc1=O	/	/	-16	/	/	/	/	/	/
Cc1cc(=O)[nH]c(SCC(=O)Nc2nc(-c3ccccc3)cs2)n1	0.9	-0.048	4	/	10	1.2	/	/	/
CCCCn1c(=O)[nH]c(=O)c2c1nc(COC(=O)c1c(C)noc1C)n2CCC	0.9	6.2*	12	1.4	5	1.2	14616*	1628	3932*
COc1ccc(C2C3C(=O)N(c4ccc(F)cc4)C(=O)C3ON2c2ccccc2)cc1 (stereo not drawn)	/	/	-11	/	/	/	/	/	/
